Structures are written as SMILES. Activity calls are given as the source filed them.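 The calls were made as follows: active = inhibition of the reporter signal at or above 50%; inactive = inhibition below 50%.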

A short description of the assay: TLR3 IRF3 reporter activation blockers – cell-based, poly I:C stimulus, luciferase, 10K MLSCN set, primary screen (AID 602277). The settings on record: HEK293-TLR3 RL24 IRF3 luciferase reporter, at 10 µM, active compounds read high.
As a reminder, the inhibition is the change of the read-out against control, counted positive when it falls. With `COc1cc(C(=O)Nc2ccc3c(c2)C(=O)N(CCC(=O)O)C3=O)cc(OC)c1OC`, the inhibition was 18% (inactive).

Consider `Cc1cc(NC(=O)c2ccc3nc(-c4ccccc4)c(-c4ccccc4)nc3c2)no1`, for which the inhibition is -16.7% (inactive). In the case of `Cc1ccc2c(c1C)NC(C)CC2C` (stereo not given), the inhibition was 13.6% (inactive). With `Cn1c(CCCNC(=O)c2ccccc2)nc2ccccc21` the figure was 1.35% (inactive); with `CCOc1ccc(N2CC(C(=O)Nc3ccc(F)cc3F)CC2=O)cc1` (stereo not given), 26.2% (inactive). On to `CC(=O)Nc1nc(C)c(-c2csc(Nc3ccc(O)cc3)n2)s1`, for which the inhibition was 9.01% (inactive). With `O=C(NCc1ccco1)C1CCN(C(=O)c2cc3sccc3n2Cc2ccc(F)cc2)CC1` the figure was 27.2% (inactive); with `O=C(COC(=O)C1(c2ccccc2F)CCCC1)NC1CCS(=O)(=O)C1` (stereo not given), 9.43% (inactive). In the case of `N#CC1=C(N)Oc2n[nH]c(-c3cccs3)c2C1c1cccs1` (stereo not given), the inhibition was 17.8% (inactive). For `NC(=O)C1(N2CCCCC2)CCN(Cc2ccccc2Cl)CC1` the value was 19.9% (inactive). With `CCCCc1ccc(NC(=O)c2c(C)noc2C)cc1` the figure was -38.5% (inactive); with `CC(=O)Oc1cccc(/C=c2\sc3nc(-c4ccco4)nn3c2=O)c1`, 16.1% (inactive); with `CCN(CC)S(=O)(=O)c1ccc2oc(C(=O)O)c(C)c2c1`, 11.9% (inactive).

Take `Cc1noc(C)c1COc1cccc(C(=O)Oc2ccc3c(c2)OCO3)c1`: the inhibition was 15.8% (inactive). For `CCOC(=O)COc1ccc(S(=O)(=O)Nc2ccc3c(c2)OCO3)cc1` the value was 19.9% (inactive); for `COc1ccc(N(CC(=O)N2CCN(Cc3ccc4c(c3)OCO4)CC2)S(C)(=O)=O)cc1OC`, 20.2% (inactive). For `CNC(=O)CN(C#N)c1nc(N(C)C)nc(N(C)C)n1` the value was 10.6% (inactive). For `COc1cccc(-n2c(C)nc3c(cnn3-c3ccc(C)cc3)c2=O)c1` the value was -67.9% (inactive). `Cc1ccccc1-c1nc(CN2CCC(C(=O)NCCCN3CCOCC3)CC2)c(C)o1`: the inhibition was 22.4% (inactive).

`Cc1nc2cc(NC(=O)N3CC4(C)CC3CC(C)(C)C4)ccc2n1C` (stereo not given): the inhibition was 16.4% (inactive). With `CS(=O)(=O)N(CC(=O)N1CCN(c2cccc(Cl)c2)CC1)C1CCCCC1`, the inhibition was 0.307% (inactive).

On to `CC(C)(C)n1ncc2c(=O)n(CC(=O)NCCc3ccccc3)cnc21`, for which the inhibition was -58.1% (inactive). For `CCCCc1cc(=O)oc2cc(C)cc(OC(C)C(=O)O)c12` (stereo not given) the value was 21.5% (inactive); for `CC(C)(C)c1ccccc1NC(=O)c1cccnc1`, 19.9% (inactive). With `Cc1cc(-c2ccccc2)c2nncn2n1` the figure was 15.3% (inactive); with `Cc1ccc(-c2nnn(CC(=O)N(CC(=O)NCC3CCCO3)c3ccccc3)n2)o1` (stereo not given), 5.51% (inactive). Turning to `C=CCSc1nnc(-c2ccccc2NC(C)=O)c(=O)[nH]1`, the inhibition is 9.66% (inactive). With `Cn1c(=O)c2c(nc(SCC(=O)NCc3ccc4c(c3)OCO4)n2Cc2ccccc2)n(C)c1=O` the figure was 11.8% (inactive); with `COc1cc(C(=O)N2CCC(c3nc(-c4cccnc4)no3)CC2)cc(OC)c1OC`, 24.5% (inactive). Take `CC1CCc2nc(NC(=O)CN3CCN(Cc4ccc5c(c4)OCO5)CC3)sc2C1` (stereo not given): the inhibition was 10.6% (inactive). With `O=C(CCCn1c(=O)c2sccc2n(Cc2ccc(F)cc2)c1=O)NCc1ccco1` the figure was 15.5% (inactive); with `Cc1ccc2cc(CN(CC(C)C)C(=O)C3CCCO3)c(=O)[nH]c2c1` (stereo not given), 26.4% (inactive); with `CCOc1ccc(C(=O)N(CN2CCCC2=O)c2ccc(C)cc2)cc1`, -43.9% (inactive). With `CCCCCc1c(O)c2ccccc2[nH]c1=O` the figure was 13.8% (inactive); with `CC1CCN(S(=O)(=O)c2ccc(NC(=O)CSc3nnnn3C)cc2)CC1`, 20.7% (inactive); with `O=C(c1nc2n(n1)C(c1ccc(Cl)cc1)C=C(c1ccccc1)N2)N1CCOCC1` (stereo not given), -4.24% (inactive). With `Cc1nc2cccc(C(=O)NC3CCCCC3)c2o1` the figure was 13.1% (inactive). As for `COc1ccccc1-c1nnc2sc(-c3ccc(N(C)C)cc3)nn12`, the inhibition is 87.1% (active).

As to `O=C(Nc1cccc(C(F)(F)F)c1)c1cccnc1N1CCCC1`, the inhibition was 28.2% (inactive). For `CCNC(=O)C1CC(=O)N(Cc2ccc3c(c2)OCO3)C(=Nc2ccc(OCC)cc2)S1` (stereo not given) the value was 21.2% (inactive).

Values taken from PubChem BioAssay.
